Source: PubChem BioAssay
Rows were chosen to be rich in hits. Some 1.1% of all compounds tested hit in one or more screens of this group.
HEK293 viab: GF-AFC viability counterscreen for inhibitors of alpha-synuclein gene (SNCA) expression; HEK-293-SNCA-luc viability, GF-AFC fluorescence, 24 h; 150,000 compounds, 0.12% hits; Potency, µM (highest dose often 57.1 µM), hits mostly cytotoxic; also: nearly all actives have a fitted effect of over 30% in size
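Cytotoxicity counterscreen: after 24 h compound treatment of genome-edited SNCA-luciferase HEK-293 cells, live-cell protease substrate GF-AFC read by fluorescence after 30 min; activity scaled between DMSO (0%) and medium-only (-100%), curves Hill-fitted.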
IP6K1 inh: Primary qHTS assay for small molecule inhibitors of Inositol hexaphosphate kinase 1 (IP6K1). Inositol hexakisphosphate kinase 1 (Homo sapiens), Q92551. IP6K1 kinase, ADP-Glo luminescence, 2 h; active compounds read low. activity change, % (series mostly up to about 58 µM). 140,000 compounds, 0.81% hits. AID 1645851, 2021; in the data active = activity change below about -25%
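ADP-Glo luminescence measures ADP made by human IP6K1 during a 2 h RT reaction with ATP/IP6 (mix at 1.3 mM/130 uM); top library doses 57.5 and 19.1 uM final.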
GPT2 inhibitor: Primary qHTS assay for inhibitors of Glutamate pyruvate transaminase 2 (GPT2). Alanine aminotransferase 2 (Homo sapiens), Q8TD30. Recombinant GPT2, coupled pyruvate oxidase/HRP Amplex Red fluorescence. Potency, µM (top dose mostly 57.7 µM), most hits filed as inhibitors. 100,000 compounds, 0.25% hits. AID 1671188, 2021; also: nearly all actives have a fitted effect of over 60% in size
Target sequence (Q8TD30 whole entry, looked up): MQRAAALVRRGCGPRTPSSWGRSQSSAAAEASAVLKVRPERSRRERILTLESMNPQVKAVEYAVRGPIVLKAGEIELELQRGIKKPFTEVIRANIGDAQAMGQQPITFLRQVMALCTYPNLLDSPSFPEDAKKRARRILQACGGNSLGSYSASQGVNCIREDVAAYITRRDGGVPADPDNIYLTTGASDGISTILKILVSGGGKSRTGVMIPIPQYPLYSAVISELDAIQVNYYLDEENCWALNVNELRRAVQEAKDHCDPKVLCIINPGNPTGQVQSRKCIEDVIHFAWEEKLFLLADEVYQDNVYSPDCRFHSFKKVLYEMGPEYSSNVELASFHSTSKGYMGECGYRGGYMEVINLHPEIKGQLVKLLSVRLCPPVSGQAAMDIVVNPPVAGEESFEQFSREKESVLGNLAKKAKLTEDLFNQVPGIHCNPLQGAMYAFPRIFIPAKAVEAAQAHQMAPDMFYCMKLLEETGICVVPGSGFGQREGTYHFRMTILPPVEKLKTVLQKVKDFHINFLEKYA
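Fluorescence of coupled pyruvate oxidase/HRP/Amplex Red system (50uM Amplex, 30 min, dark) reports pyruvate formed by GPT2. Enzyme reaction: 10ng/uL GPT2, 2mM L-alanine, 250uM a-KG, 30 min room temperature, pH 7.5; 50uM AOA control.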
SNCA expr inhib: Primary qHTS assay for inhibitors of alpha-synuclein gene (SNCA) expression | HEK-293 SNCA-luciferase knock-in, luminescence, 24 h | Potency, µM (titrated, usually from 57.2 µM), most hits filed as inhibitors | 140,000 compounds, 0.17% hits | AID 1671194, 2021; also: nearly all actives have a fitted effect of over 45% in size
IP6K1 conf: Confirmatory qHTS assay for small molecule inhibitors of Inositol hexaphosphate kinase 1 (IP6K1); 1,200 compounds, 13% hits; AID 1645852, 2021; recombinant IP6K1 kinase, ADP-Glo luminescence, 2 h; shares compounds with IP6K1 inh; Potency, µM (doses to about 49 µM), hits mostly inhibitors; also: nearly all actives have a fitted effect of over 65% in size
Of the large screens only hits and unclear results are named; the others gave an inactive call (follow-up assays come after a bar, where shown); ! = a repeat was not active. Unless noted, calls follow the shape of the dose curve; as a rule, active = well fitted curve in the direction sought with a large enough effect; inconclusive = small, poorly fitted or top-dose-only effect, or another doubt; inactive = no such curve, though single readings can be large; an effect the other way counts as inactive or inconclusive.

O=C(NCc1ccccc1F)C1CCc2nnc(-c3cccc(C(F)(F)F)c3)n21 (stereo unspecified)	none
CCN1C[C@H]2CN(C)c3ccccc3[C@@H]2N(C(=O)c2ccc(C)cc2)CCC1=O	none
Cn1ncc2c(C(=O)NCc3cccnc3)cc(-c3cccc(F)c3)nc21	none (no result: HEK293 viab, GPT2 inhibitor, SNCA expr inhib)
O=C(C1CCCN1C(=O)Nc1ccccc1)N1CCC(N2CCCC2=O)CC1 (stereo unspecified)	GPT2 inhibitor inconclusive
O=[N+]([O-])c1ccc(CNc2nc(NCc3cccc(C(F)(F)F)c3)nc3nc[nH]c23)cc1	IP6K1 inh -75 (no result: SNCA expr inhib) | IP6K1 conf 1.6µM!
Cc1ccccc1CNC(=O)c1cnc2sc(N3CCOCC3)nn2c1=O	IP6K1 inh -100 (no result: GPT2 inhibitor) | IP6K1 conf inactive
Cc1cccc(Nc2nc(N[C@@H]3CCCC[C@H]3N)ncc2C(N)=O)c1	GPT2 inhibitor inconclusive (no result: IP6K1 inh)
COc1ccc(Nc2ccnc(N3CCN(C(=O)Nc4ccccc4)CC3)n2)cc1	none
O=C1NC(=O)/C(=C/c2ccc(-c3ccc(F)cc3O)o2)S1	none (no result: IP6K1 inh) | IP6K1 conf 2.6µM
NC(=O)c1cnc(N[C@@H]2CCCC[C@H]2N)nc1Nc1cccc(-n2nccn2)c1	HEK293 viab inconclusive (no result: SNCA expr inhib) | IP6K1 conf inconclusive
O=C(O)c1cc(O)c2cccc(O)c2c1O[C@@H]1O[C@H](CO)[C@@H](O)[C@H](O)[C@H]1O	IP6K1 inh -37, GPT2 inhibitor inconclusive (no result: SNCA expr inhib) | IP6K1 conf inconclusive
CC(C)Cc1nc(CN(C)C(=O)c2cccc(CCC(C)(C)O)c2)no1	IP6K1 inh -32, SNCA expr inhib inconclusive | IP6K1 conf inactive
C[C@@H]1CN(C(=O)Cn2ccc(=O)[nH]c2=O)C[C@@]1(O)C1CCC1	none
CC(=O)NCC(=O)N1C2CCC1c1cc(Nc3ncc(C(F)(F)F)c(NC4CCC4)n3)ccc12 (stereo unspecified)	HEK293 viab inconclusive (no result: SNCA expr inhib)
COc1cccc(CNC(=O)[C@@H]2C[C@@H](O)CN2C2CCN(C(=O)Cc3c(C)noc3C)CC2)c1	none
Cc1ccc(C(=O)Nc2cc(-c3cccnc3)nn2-c2ccccc2)cc1	none
CCOC(=O)c1c(NC(C)=O)c2c3c(sc2n1Cc1nc(-c2ccccc2Cl)oc1C)CCCC3	IP6K1 inh -30, SNCA expr inhib inconclusive (no result: GPT2 inhibitor) | IP6K1 conf inactive
CCOC(=O)Cn1c(=N)n(Cc2ccc(C(C)(C)C)cc2)c2ccccc21	HEK293 viab inconclusive, IP6K1 inh -27, SNCA expr inhib inconclusive (no result: GPT2 inhibitor) | IP6K1 conf inactive
CCc1cccc(CC)c1N(COC)C(=O)Cn1c(C)nc2ccccc21	IP6K1 inh -33, SNCA expr inhib inconclusive (no result: GPT2 inhibitor) | IP6K1 conf inactive
O=C1NC(=O)/C(=C/c2ccc3nccnc3c2)S1	none (no result: IP6K1 inh)
COc1cccc(N2CCN(C(=O)CCSCc3ccccc3F)CC2)c1	IP6K1 inh -29 (no result: GPT2 inhibitor) | IP6K1 conf inactive
CC(C)c1ccc(-c2cc(=O)c3ccccc3o2)cc1	IP6K1 inh -78 (no result: SNCA expr inhib) | IP6K1 conf 3.3µM
O=C(NCc1ccccn1)C1CCCCN1Cc1ccc(-c2ccsc2)cc1 (stereo unspecified)	GPT2 inhibitor inconclusive
COc1cccc(-c2cc(C(=O)NC3CCC3)c3cnn(C)c3n2)c1	none (no result: HEK293 viab, GPT2 inhibitor, SNCA expr inhib)
O=C(c1ccc(C(F)(F)F)cc1)N1CCCC1C(=O)N1CCCC1c1nc2ccncc2[nH]1 (stereo unspecified)	none
COc1cccc(NC(=O)CSc2nnc3scc(-c4ccc(Cl)cc4)n23)c1	IP6K1 inh -37 (no result: GPT2 inhibitor) | IP6K1 conf inactive
NC(=O)N1CCC(CC(=O)N2CCC(C3c4ncc(Br)cc4CCc4cc(Cl)cc(Br)c43)CC2)CC1 (stereo unspecified)	HEK293 viab inconclusive, IP6K1 inh -40 (no result: SNCA expr inhib) | IP6K1 conf inconclusive
Cc1ccc(-n2c(C)cc(/C=C(\C#N)C(=O)Nc3ccc(C)c(C)c3)c2C)cc1	none (no result: GPT2 inhibitor)
CC(=O)Nc1ccc(NC(=O)c2cc(=O)c3ccccc3o2)cc1	SNCA expr inhib inconclusive (no result: GPT2 inhibitor)
Cc1nc2ccc(CN(C)c3ccc(C(=O)NC(CCC(=O)O)C(=O)O)s3)cc2c(=O)[nH]1 (stereo unspecified)	none (no result: SNCA expr inhib)
CO/N=C(/C(=O)N[C@@H]1C(=O)N2C(C(=O)OCOC(=O)C(C)(C)C)=C(C)CS[C@H]12)c1csc(N)n1	none
O=c1cc(-c2ccccc2)oc2ccccc12	IP6K1 inh -30, GPT2 inhibitor inconclusive | IP6K1 conf inconclusive
CCCCNc1oc(-c2ccc(COc3ccc(OC)cc3)o2)nc1C#N	IP6K1 inh -31 (no result: GPT2 inhibitor) | IP6K1 conf inactive
Cc1ccc(C(=O)N2CCC3(CC2)CC(N(Cc2ccc(F)cc2)C2CC2)CCO3)cn1 (stereo unspecified)	IP6K1 inh -26 | IP6K1 conf inactive
Cc1ccccc1Nc1c(-c2ccc(N3CCOCC3)cc2)nc2ccccn12	SNCA expr inhib inconclusive (no result: GPT2 inhibitor)
CO/N=C(/C(=O)N[C@@H]1C(=O)N2C(C(=O)O)=C(CSC(=O)c3ccco3)CS[C@H]12)c1csc(N)n1	IP6K1 inh -49! (no result: SNCA expr inhib) | IP6K1 conf inconclusive
CCOC(=O)c1c(NC(C)=O)c2c3c(sc2n1Cc1nc(-c2cccc(Cl)c2)oc1C)CCCC3	none (no result: GPT2 inhibitor)
N#CCC(C1CCCC1)n1cc(-c2ncnc3[nH]ccc23)cn1 (stereo unspecified)	none (no result: SNCA expr inhib) | IP6K1 conf inactive
Cc1cc(N2CCOCC2)ccc1Nc1nc(NC2CCCCC2)c2[nH]cnc2n1	IP6K1 inh -47 (no result: SNCA expr inhib) | IP6K1 conf 2.1µM
NC(=O)N1CCC(CC(=O)N2CCC([C@H]3c4ncc(Br)cc4CCc4cc(Cl)cc(Br)c43)CC2)CC1	SNCA expr inhib inconclusive (no result: IP6K1 inh)
Cc1ccc(NC(=O)/C(C#N)=C/c2cc(C)n(-c3ccc(Br)cc3)c2C)cc1C	HEK293 viab inconclusive, IP6K1 inh -29, SNCA expr inhib inconclusive (no result: GPT2 inhibitor) | IP6K1 conf inactive
O=C(Cc1ccccn1)NC1CCN(c2nc3ncccc3o2)C1 (stereo unspecified)	none
